Compound activity as filed in PubChem BioAssay.
An excerpt weighted towards active compounds, which were near 2.6% of everything screened.
CCT chaperon mod: modulators of cytosolic chaperonin (CCT/TRiC) activity. purified chaperonin ATPase assay, HTRF ADP detection, 30 min. activity change, % (no concentration beside the values), hits read low. 360,000 compounds, 0.3% hits; in the data active means activity change below about -30%
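TRiC at 40 or 20 nM final (batch-dependent) in 30 mM Tris pH 7.4, 100 mM KCl, 5 mM MgCl2, 1 mM DTT, with compound at single 76 uM and 10 uM ATP, 30 min at 37 deg C. ADP detected by HTRF Transcreener, 665/615 ratio.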
A549 tox: counter-screen for Nrf2 inhibitors: cytotoxicity in A549 cells. A549 ARE-Fluc cells, CellTiter-Fluor viability, 18-24 h. Potency, µM (top dose mostly 46 µM), most hits filed as inhibitors. 390,000 compounds, 0.16% hits. AID 504648
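A549 ARE-Fluc cells in 5% FBS OPTI-MEM, 5000 cells/well, rested 2 h then exposed to compounds in concentration-response for 18-24 h at 37 °C. Viability by CellTiter-Fluor fluorescence (Ex 405/Em 525) after 30 min; luciferase luminescence (BugLite, 15 min, RT) read afterwards.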
TCR activator: activators of T cell receptors; Potency, µM (titrated, usually from 9.22 µM), hits mostly activators; primary human leukocytes, anti-CD3, IL-2 HTRF, 48 h; 330,000 tested, under 10 active
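IL-2 release read by HTRF sandwich (Eu cryptate donor, d2 acceptor, 665 nm emission) after 48 hr exposure of primary human leukocytes to compound together with anti-CD3 beads in the absence of co-stimulatory signals.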
Nrf2 activator: activators of Nrf2 (ARE) signaling. Potency, µM (doses to about 46.1 µM), usual class: activators. 410,000 compounds, 0.31% hits. AREc32 ARE-luciferase reporter (MCF7-derived line), luminescence, 24 h. AID 624171; further: nearly all actives have a fitted effect of over 65% in size
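AREc32 cells carrying an ARE-driven firefly luciferase, 1000 cells/well in OPTI-MEM with 5% FBS, dosed after overnight attachment and incubated 24 hr at 37 deg C. Steady-Glo luminescence read after 30 min at RT.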
Nrf2 block: inhibitors of Nrf2 signaling; A549 ARE-Fluc reporter, luciferase luminescence, 18-24 h; Potency, µM (series often up to 46 µM), actives largely listed as inhibitors; 360,000 compounds, 2.1% hits; AID 504444; further: nearly all actives have a fitted effect of over 60% in size
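Concentration-response testing used A549 ARE_Fluc cells at 5000 cells/well. Following an 18-24 h compound incubation, viability was read by fluorescence (Ex 405/Em 525) and luciferase output by luminescence.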
AT treatment: candidate therapy for ataxia-telangiectasia | F2112 A-T fibroblasts, KAP-1 phosphorylation AlphaLISA; neocarzinostatin DNA damage 30 min before lysis | Potency, µM (titrated, usually from 57.5 µM), actives largely listed as activators | 320,000 compounds, 0.19% hits | AID 485349; further: nearly all actives have a fitted effect of over 45% in size
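hTERT-immortalized A-T patient fibroblasts (F2112), 500 cells/well in OPTI-MEM, 1% FBS, got compounds for 60 min, then NCS for 30 min at 37C. Lysates were then assayed for phospho-KAP-1 by AlphaLISA (anti-pKAP1 donor, anti-KAP1 acceptor beads), 6 hr at 25C.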
Each line names hits and unclear results; the compound was inactive in the other large screens. Unless noted, the call rests on the fitted dose curve; in most records, active means well fitted curve in the direction sought with a large enough effect; inconclusive means small, poorly fitted or top-dose-only effect, or another doubt; inactive means no such curve, though single readings can be large; an effect the other way counts as inactive or inconclusive.

Cc1ccc(C)c(Nc2ncnc(N)c2[N+](=O)[O-])c1	CCT chaperon mod -41
Cn1nc(-c2ccccc2)nc1-c1ccccc1	Nrf2 block inconclusive
CCc1cccc(NC(=O)Cn2c(=O)n3nc(-c4cccc(F)c4)nc3c3ccccc32)c1	Nrf2 activator 5.6µM (no result: CCT chaperon mod, TCR activator, Nrf2 block, AT treatment)
Cc1cc(=O)[nH]c(=S)n1-c1ccccc1	CCT chaperon mod -34
Cc1ccc(S(=O)(=O)N2CCN(c3nc(-c4cncn4C)nc4ccccc34)CC2)cc1	none (no result: CCT chaperon mod, TCR activator, Nrf2 activator, AT treatment)
COc1ccc(C2=Nn3c(nnc3-c3ccccc3Cl)SC2)cc1OCC1CC1	A549 tox inconclusive, Nrf2 block 21µM (no result: CCT chaperon mod)
O=C(/C=C\Nc1cccc(F)c1)c1cccs1	Nrf2 activator 4µM, Nrf2 block inconclusive
O=C(/C=C/c1ccccc1)NC(=S)Nc1ccc(CN2CCOCC2)cc1	Nrf2 activator inconclusive
Cc1ccc2oc(=O)c3cc(C(=O)NCCc4ccc(Cl)cc4)sc3c2c1	none (no result: CCT chaperon mod, TCR activator, AT treatment)
Cc1ccc(C)c(CSc2nnc(C)n3c2cc2sccc23)c1	Nrf2 block 26µM (no result: CCT chaperon mod, TCR activator, AT treatment)
Cn1cc(C(=O)c2ccc(Cl)cc2Cl)cc1C(=O)N/N=C(\N)COc1ccc(F)cc1	Nrf2 block inconclusive
CC(C)c1ccc(CNc2ncccn2)cc1	Nrf2 block inconclusive
Cc1cc2nc3ccc(N(C)C)cc3nc2cc1N	CCT chaperon mod -40, Nrf2 block inconclusive (no result: AT treatment)
CC1=C(C(=O)N(C(C)C)C(C)C)CC(CC(=O)NCCc2ccccn2)C(=O)N1CCCN1CCCC1=O (stereo not given)	none (no result: A549 tox, TCR activator, Nrf2 block, AT treatment)
COc1ccc(-c2nc3ccccc3s2)cc1	Nrf2 block inconclusive
COc1ccc(NC(=O)c2cc3ccc(O)cc3o/c2=N\O)cc1	A549 tox inconclusive, Nrf2 block 2.1µM
CCc1nnc(NC(=O)c2ccc(S(=O)(=O)N(CC(C)C)CC(C)C)cc2)o1	A549 tox inconclusive, Nrf2 block 16.4µM
FC(F)Oc1ccc(NC(=S)NCc2nc3ccccc3[nH]2)cc1	CCT chaperon mod -37, Nrf2 block inconclusive
COc1cc2ccc(-c3ccc4ccccc4n3)cc2cc1OC	none (no result: A549 tox, TCR activator, Nrf2 block, AT treatment)
O=C(NCc1ccccc1)c1cccn1-c1nnc(N2CCCCC2)s1	none (no result: CCT chaperon mod, TCR activator, AT treatment)
CCOC(=O)N1CCN(c2ncnc3c2[nH]c2ccc(F)cc23)CC1	Nrf2 block 15µM
CCOc1ccc(NCc2cc3cc(OC)ccc3[nH]c2=O)cc1	Nrf2 block 26µM
Cc1cc(-c2ccccc2)nc(N/N=C/c2ccc(O)cc2)n1	Nrf2 activator 8.9µM
CCCNC(=S)Nc1ccc(F)cc1F	Nrf2 block 12µM
CCSc1ccccc1C(=O)Nc1ccc(-c2nc3ccccc3s2)c(O)c1	none (no result: CCT chaperon mod, TCR activator, Nrf2 block, AT treatment)
Cc1ccc(CSc2nccc(-c3c(C)nc4ccccn34)n2)cc1	Nrf2 block 8.2µM
COc1cccc(NC(=O)Nc2cccn(Cc3ccccc3)c2=O)c1	Nrf2 block 12µM
CC(=O)Nc1cccc(S(=O)(=O)N2CCN(S(=O)(=O)c3ccc4c(c3)OCCO4)CC2)c1	Nrf2 block inconclusive (no result: CCT chaperon mod, TCR activator, Nrf2 activator, AT treatment)
CC1(C)N=C(Nc2nc3ccccc3o2)NC2=C1C(=O)CCC2	Nrf2 block inconclusive (no result: CCT chaperon mod, TCR activator, Nrf2 activator, AT treatment)
CC(C)CN(CCCNC(=O)Cn1ncc2c3ccccc3n(C)c2c1=O)CC(C)C	none (no result: CCT chaperon mod, TCR activator, AT treatment)
Cc1cc(Cl)ccc1Oc1nccc(N(C)C)c1C#N	Nrf2 block 23µM (no result: TCR activator)
CCc1ccc(-n2c(N3CCN(c4ccc(F)cc4)CC3)nc3ccccc3c2=O)cc1	none (no result: CCT chaperon mod, TCR activator, AT treatment)
Cc1ccc(CSc2ncn(-c3ccccc3)n2)cc1	none
